Key:
Format in all cases: functional
[1] = tested on: Plasmodium falciparum; assay: GSK_TCMDC: Inhibition of Plasmodium falciparum 3D7 in whole red blood cells, using parasite LDH activity as an index of growth. Test compounds present at 2uM
[2] = tested on: Plasmodium falciparum; assay: GSK_TCMDC: Inhibition of Plasmodium falciparum Dd2 in whole red blood cells, using parasite LDH activity as an index of growth. Test compounds present at 2uM
[3] = tested on: HepG2; assay: GSK_TCMDC: Percent inhibition of human HepG2 cell line. Test compounds present at 10uM.

`COc1ccccc1-c1cccc(CNC2CCN(CC3Cn4c(=O)ccc5ccc(F)c3c54)CC2)c1.O=C(O)C(F)(F)F` (stereo not drawn) gave an Inhibition [1] of 91%, an Inhibition [2] of 0% and an Inhibition [3] of 30%.
With `O=C(Nc1cccc(-c2nn3ccccc3c2-c2ccnc(Nc3cccc(F)c3)n2)c1)c1c(F)ccc(F)c1F` the Inhibition [1] was 96%, the Inhibition [2] was 73% and the Inhibition [3] was 33%.
In the case of `CNCCNCc1cccc(-c2ccc(-c3nc4cccc(C)c4[nH]3)cc2)c1.O=C(O)C(F)(F)F`, the Inhibition [1] is reported as 98%, the Inhibition [2] is reported as 21% and the Inhibition [3] is reported as 17%.
Work on `N#Cc1ccc(-c2ccc(C(=O)NCCCCN3CCC(c4cc(Br)c5c(c4OCC(N)=O)CCCC5)CC3)cc2)cc1` yielded an Inhibition [1] of 100%, an Inhibition [2] of 89% and an Inhibition [3] of 23%.
In the case of `CC(C)(C)c1ccc(S(=O)(=O)Nc2ccccc2Cn2nc(N3CCNCC3)ccc2=O)cc1.O=C(O)C(F)(F)F`, the Inhibition [1] is reported as 98%, the Inhibition [2] is reported as 97% and the Inhibition [3] is reported as 0%.
Work on `Cl.Fc1cc(Cl)ccc1Nc1ccnc(Nc2ccc3cn[nH]c3c2)n1` yielded an Inhibition [1] of 97%, an Inhibition [2] of 56% and an Inhibition [3] of 8%.
With `COc1cc(/C=C/C(=O)NC2CCC(N3CCC(c4ccccc4C)CC3)CC2)cc(OC)c1` (stereo not drawn) the Inhibition [1] was 89%, the Inhibition [2] was 11% and the Inhibition [3] was 51%.
Compound `COc1ccc(CNCCc2cccs2)cc1-c1ccc(S(=O)(=O)NCCN2CCCC2)cc1.O=C(O)C(F)(F)F` has an Inhibition [1] of 99%, an Inhibition [2] of 30% and an Inhibition [3] of 30%.
`O=C(Nc1ccc([N+](=O)[O-])cc1)Nc1nc2ccc(Cl)cc2s1` gave an Inhibition [1] of 92%, an Inhibition [2] of 33% and an Inhibition [3] of 63%.
`COc1ccc2nccc([C@@H](O)CN3CCC(NCc4cc5cc([N+](=O)[O-])ccc5[nH]4)CC3)c2c1.O=C(O)C(=O)O` gave an Inhibition [1] of 99%, an Inhibition [2] of 57% and an Inhibition [3] of 29%.
`COc1ccc2nccc(N3CCC(NCCNS(=O)(=O)c4ccc5c(c4)NC(=O)CS5)C3)c2n1.Cl` (stereo not drawn) was tested, and the Inhibition [1] was 97%, the Inhibition [2] was 18% and the Inhibition [3] was 12%.
Work on `CCCCN(Cc1cccc(C(F)(F)F)c1Cl)c1ccc(C(O)(C(F)(F)F)C(F)(F)F)cc1.O=C(O)C(F)(F)F` yielded an Inhibition [1] of 91%, an Inhibition [2] of 55% and an Inhibition [3] of 10%.
In the case of `Cc1cccc2nc(-c3cccc(-c4cccc(CNCCNC(=O)c5ccnn5C)c4)c3)[nH]c12.O=C(O)C(F)(F)F`, the Inhibition [1] is reported as 100%, the Inhibition [2] is reported as 71% and the Inhibition [3] is reported as 26%.
`O=C(Nc1cccc(-c2ccc(-c3nc4cc(F)ccc4[nH]3)cc2)c1)c1cccnc1` showed an Inhibition [1] of 100%, an Inhibition [2] of 92% and an Inhibition [3] of 27%.
In the case of `C=CCN(c1nc(NC)nc(NCc2c(OC)cccc2OC)n1)C1CCCC1`, the Inhibition [1] is reported as 85%, the Inhibition [2] is reported as 70% and the Inhibition [3] is reported as 18%.
Compound `O=C(NC1CC1)C1CCN(Cc2cc3ccccc3n2Cc2ccc(Cl)cc2)CC1` has an Inhibition [1] of 95%, an Inhibition [2] of 96% and an Inhibition [3] of 16%.
In the case of `COc1ccc2nccc([C@@H](O)CN3CCC(NCc4cc5ccccc5s4)CC3)c2c1.O=C(O)C(=O)O`, the Inhibition [1] is reported as 97%, the Inhibition [2] is reported as 53% and the Inhibition [3] is reported as 8%.
Work on `O=C(/C=C/c1ccc(Cl)c(Cl)c1)NCCCCCN1CC[C@H](NC(=O)c2ccc3c(c2)OCO3)C1` yielded an Inhibition [1] of 94%, an Inhibition [2] of 3% and an Inhibition [3] of 32%.
`Cl.O=C(Nc1ccnc2ccccc12)NC1CCN(Cc2ccccc2)CC1` gave an Inhibition [1] of 96%, an Inhibition [2] of 43% and an Inhibition [3] of 18%.
`Cc1[nH]c(C)c(-c2ccc(/C=C/c3ccccn3)cc2)c(=O)c1Cl` showed an Inhibition [1] of 97%, an Inhibition [2] of 96% and an Inhibition [3] of 0%.
`Cc1cccc2nc(-c3ccc(-c4cccc(NCc5cn6cccnc6n5)c4)cc3)[nH]c12` was tested, and the Inhibition [1] was 94%, the Inhibition [2] was 63% and the Inhibition [3] was 9%.
`CN(C)c1ccc(-c2ccc(C(=O)NC3CCN(Cc4ccccc4)CC3)s2)cc1.O=C(O)C(F)(F)F` was tested, and the Inhibition [1] was 92%, the Inhibition [2] was 10% and the Inhibition [3] was 20%.
`Cl.Oc1ccc2ccccc2c1CNCCC1CCCCC1` showed an Inhibition [1] of 99%, an Inhibition [2] of 99% and an Inhibition [3] of 16%.
In the case of `Cl.O=S(=O)(Nc1cc2c(cc1O)CCNCC2)c1ccc(-c2ccc(Cl)cc2)cc1`, the Inhibition [1] is reported as 99%, the Inhibition [2] is reported as 0% and the Inhibition [3] is reported as 10%.
Compound `O=C(Nc1ccc(OCc2ccccc2)cc1)c1nc2ccccc2nc1Cl` has an Inhibition [1] of 96%, an Inhibition [2] of 95% and an Inhibition [3] of 48%.
`CC(C)c1ccc(NC(=O)Nc2ccc(Cn3ncc(N4CCCNCC4)c(Cl)c3=O)cc2)cc1.O=C(O)C(F)(F)F` was tested, and the Inhibition [1] was 85%, the Inhibition [2] was 27% and the Inhibition [3] was 11%.
In the case of `N=C(N)NN=CC(=O)Nc1ccc(Cl)c(Cl)c1`, the Inhibition [1] is reported as 97%, the Inhibition [2] is reported as 0% and the Inhibition [3] is reported as 0%.
Compound `CCc1ccc(NC(=O)c2cccc(CN3CCCN(CC4CCCCC4)CC3)c2)cc1.O=C(O)C(F)(F)F` has an Inhibition [1] of 85%, an Inhibition [2] of 41% and an Inhibition [3] of 62%.
For `Cc1cc(NC(=O)Nc2ccc(N(C)C)cc2)c2cc(Cl)ccc2n1.Cl`, the Inhibition [1] was 100%, the Inhibition [2] was 50% and the Inhibition [3] was 0%.
`O=C(O)C(F)(F)F.c1cc(CNC2CCN(CC3CCCCC3)CC2)cc(-n2ccnc2)c1` showed an Inhibition [1] of 100%, an Inhibition [2] of 97% and an Inhibition [3] of 3%.
`O=C(/C=C/c1ccc(Cl)c(Cl)c1)NCCCCCN1CCN(C(=O)Nc2ccc(Cl)c(C(F)(F)F)c2)CC1` was tested, and the Inhibition [1] was 100%, the Inhibition [2] was 0% and the Inhibition [3] was 22%.
`Cc1cc(-c2cccc3c(C(=O)N4CCc5cc6nccc(N7CCCN(C)CC7)c6cc54)cccc23)cc(C)n1.Cl` showed an Inhibition [1] of 100%, an Inhibition [2] of 100% and an Inhibition [3] of 17%.
Work on `c1cncc(CNc2ncc(-c3ccsc3)c(-c3nccs3)n2)c1` yielded an Inhibition [1] of 81%, an Inhibition [2] of 63% and an Inhibition [3] of 0%.
Work on `O=C(O)C1Cc2c([nH]c3ccccc23)C(c2ccc(Cl)cc2Cl)N1` (stereo not drawn) yielded an Inhibition [1] of 91%, an Inhibition [2] of 100% and an Inhibition [3] of 7%.
In the case of `CCCCCCCCCCN1C(=O)C2C(CCCCNC(C)=O)NC3(C(=O)N(Cc4ccc(C(C)(C)C)cc4)c4ccccc43)C2C1=O` (stereo not drawn), the Inhibition [1] is reported as 86%, the Inhibition [2] is reported as 65% and the Inhibition [3] is reported as 3%.
For `Cc1ccc(O)cc1Nc1c(C(N)=O)cnc2ccc(-c3cncs3)cc12`, the Inhibition [1] was 100%, the Inhibition [2] was 99% and the Inhibition [3] was 21%.
With `CC(C)(C)c1ccc(CN2CCC(NC(=O)c3ccc(-c4cccc(F)c4)s3)CC2)cc1.O=C(O)C(F)(F)F` the Inhibition [1] was 92%, the Inhibition [2] was 24% and the Inhibition [3] was 35%.
Compound `COc1ccc2ncc(C#N)c(CCN3C4CCC3CC(NCc3ccc5c(n3)NC(=O)CS5)C4)c2c1.Cl` (stereo not drawn) has an Inhibition [1] of 95%, an Inhibition [2] of 27% and an Inhibition [3] of 6%.
For `CCCCCOc1ccc(C(O)C(CCC(CN2CCCCCC2)C(O)c2ccc(OCCCCC)cc2)CN2CCCCCC2)cc1.Cl` (stereo not drawn), the Inhibition [1] was 99%, the Inhibition [2] was 93% and the Inhibition [3] was 99%.
Compound `CCOC(=O)c1ccc2[nH]c(-c3ccc(C(=O)NC4CCN(Cc5ccccc5)CC4)s3)nc2c1` has an Inhibition [1] of 100%, an Inhibition [2] of 95% and an Inhibition [3] of 32%.
In the case of `Cl.N=C(N)NN=Cc1ccc2c(ccc3ccccc32)c1`, the Inhibition [1] is reported as 100%, the Inhibition [2] is reported as 68% and the Inhibition [3] is reported as 9%.
Work on `Cc1cc(N[C@@H](Cc2ccccc2)C(=O)NCCCOC(C)C)nc(NCCc2ccc(F)cc2)n1.O=C(O)C(F)(F)F` yielded an Inhibition [1] of 100%, an Inhibition [2] of 36% and an Inhibition [3] of 15%.
For `CCC(CO)NCC(O)Cn1c2ccc(Cl)cc2c2cc(Cl)ccc21` (stereo not drawn), the Inhibition [1] was 96%, the Inhibition [2] was 88% and the Inhibition [3] was 11%.
Compound `O=C(Nc1ccc(F)cc1)N1CCCN(c2ccnc3cc(Cl)ccc23)CC1.O=C(O)C(F)(F)F` has an Inhibition [1] of 97%, an Inhibition [2] of 16% and an Inhibition [3] of 7%.
`O=C(NC1CCC1)C1CCN(C(c2ccc(Cl)cc2)c2ccc(Cl)cc2)CC1` showed an Inhibition [1] of 95%, an Inhibition [2] of 70% and an Inhibition [3] of 6%.
`CC(C)C[C@H](NC(=O)c1cc2ccccc2s1)C(=O)N[C@H]1CCN(Cc2ccc(OCCCN(C)C)c(Cl)c2)C1.O=C(O)C(F)(F)F` was tested, and the Inhibition [1] was 100%, the Inhibition [2] was 89% and the Inhibition [3] was 83%.
`Cc1cccc2nc(-c3ccc(-c4ccc(CN5CCN(CCC#N)CC5)cc4)cc3)[nH]c12.O=C(O)C(F)(F)F` was tested, and the Inhibition [1] was 91%, the Inhibition [2] was 27% and the Inhibition [3] was 48%.
Work on `Cc1cc(N2CCCC2)nc(Nc2ccc(NC(=O)c3ccccc3)cc2)n1` yielded an Inhibition [1] of 100%, an Inhibition [2] of 65% and an Inhibition [3] of 26%.
`Cc1nnsc1C(=O)Nc1cccc(-c2csc(-c3nc4ccccc4[nH]3)c2)c1` showed an Inhibition [1] of 94%, an Inhibition [2] of 50% and an Inhibition [3] of 51%.
`COc1ccc(NC(=O)[C@H](Cc2ccccc2)Nc2cc(C)nc(Nc3ccccc3)n2)cc1.O=C(O)C(F)(F)F` gave an Inhibition [1] of 100%, an Inhibition [2] of 92% and an Inhibition [3] of 0%.
For `CN(C)c1ccc(-c2ccc(C(=O)NC3CCN(Cc4cccc(C(F)(F)F)c4)CC3)s2)cc1.O=C(O)C(F)(F)F`, the Inhibition [1] was 96%, the Inhibition [2] was 77% and the Inhibition [3] was 35%.
Compound `O=C1SC(=Cc2ccc(O)c(O)c2)C(=O)N1c1ccccc1` has an Inhibition [1] of 91%, an Inhibition [2] of 17% and an Inhibition [3] of 12%.
Work on `Oc1ccc(-c2ccccc2)cc1CN1CCCCC1` yielded an Inhibition [1] of 93%, an Inhibition [2] of 70% and an Inhibition [3] of 3%.
`c1ccn2c(-c3ncnc(NCc4ccc5c(c4)CCO5)n3)cnc2c1` was tested, and the Inhibition [1] was 86%, the Inhibition [2] was 47% and the Inhibition [3] was 12%.
In the case of `Cl.NC1CCN(Cc2cccc(-c3ccc(-c4nc5cc(C(F)(F)F)ccc5[nH]4)cc3)c2)C1` (stereo not drawn), the Inhibition [1] is reported as 99%, the Inhibition [2] is reported as 97% and the Inhibition [3] is reported as 21%.
`CN(C)CCNC(=O)c1ccc(-c2ccc3c(Nc4ccccc4)c(C(N)=O)cnc3c2)cc1` showed an Inhibition [1] of 99%, an Inhibition [2] of 68% and an Inhibition [3] of 9%.
`N#Cc1cc(C(=O)c2cc(Br)ccc2O)cn(-c2cc(Cl)cc(Cl)c2)c1=O` was tested, and the Inhibition [1] was 98%, the Inhibition [2] was 35% and the Inhibition [3] was 42%.
Compound `COc1ccc(-c2nccc(NC(=N)NCc3ccccc3)n2)cc1` has an Inhibition [1] of 83%, an Inhibition [2] of 21% and an Inhibition [3] of 27%.
For `Cc1cc(N[C@@H](Cc2ccccc2)C(=O)NCCOc2ccccc2)nc(NCCc2ccccc2)n1.O=C(O)C(F)(F)F`, the Inhibition [1] was 100%, the Inhibition [2] was 68% and the Inhibition [3] was 12%.
`COc1ccc2nc3cc(Cl)ccc3c(NCCCCNc3c4ccc(Cl)cc4nc4ccc(OC)cc34)c2c1` showed an Inhibition [1] of 99%, an Inhibition [2] of 99% and an Inhibition [3] of 20%.
`CCc1ccc(-c2nc3cc(NC(=O)c4cc([N+](=O)[O-])cc([N+](=O)[O-])c4)ccc3o2)cc1` showed an Inhibition [1] of 93%, an Inhibition [2] of 12% and an Inhibition [3] of 12%.

— ChEMBL document CHEMBL1157539, “Thousands of chemical starting points for antimalarial lead identification” (Nature, 2010)
